# Bioassay records as filed in PubChem BioAssay.
# A selection: hits, their analogues and other compounds. The true share with any hit is near 3.1%.
# DRD3 antagonist: qHTS of D3 Dopamine Receptor Antagonist: qHTS; D(3) dopamine receptor (Homo sapiens), P35462; D3R cells, DiscoveRx beta-arrestin luminescence, antagonist mode; stronger effect = lower value; max response, negative = inhibition, %; hit rate 2.5% among 360,000; AID 652054, 2013; in the data active = max response below about -50%; inconclusive = no clear call, values can overlap the other calls; note: % is set by controls: 0 for no effect and ±100 for the full control effect
# Target sequence (P35462 whole entry, looked up): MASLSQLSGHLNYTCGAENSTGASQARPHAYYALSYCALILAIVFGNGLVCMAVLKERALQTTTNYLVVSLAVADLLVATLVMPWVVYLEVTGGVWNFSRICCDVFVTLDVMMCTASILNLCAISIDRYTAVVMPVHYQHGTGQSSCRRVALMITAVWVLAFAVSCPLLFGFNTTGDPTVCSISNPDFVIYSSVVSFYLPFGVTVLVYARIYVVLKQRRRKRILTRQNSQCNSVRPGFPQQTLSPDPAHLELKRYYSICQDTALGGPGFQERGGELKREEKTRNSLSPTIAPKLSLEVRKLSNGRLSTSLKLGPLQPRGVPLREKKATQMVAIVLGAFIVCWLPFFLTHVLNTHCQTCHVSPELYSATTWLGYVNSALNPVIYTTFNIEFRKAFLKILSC
#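 Cells plated overnight at 1500 cells/well, then exposed to library compounds with dopamine controls for 90 minutes at 37 degrees C. DiscoveRx reagent added for 30–60 minutes at room temperature; luminescence read, quantitative HTS format.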
# DRD3 agonist: qHTS of D3 Dopamine Receptor Agonist: qHTS | hit rate 0.58% among 410,000 | max activation, % | D3R DiscoveRx beta-arrestin cells, luminescence, 90 min; in the data active = max activation above about 30%; note: 0% is about no effect
#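 Cells at 1500/well, incubated overnight, then treated with pinned compounds (dopamine as control) for 90 min at 37 degrees C. DiscoveRx reagent added for 30 - 60 minutes at room temperature; luminescence read.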
# uPA surface inh: qHTS for Inhibitors of Cell Surface uPA Generation | cell surface uPA generation assay, qHTS | Potency, µM (top dose mostly 38.3 µM), for the others: at the top dose activity change, negative = inhibition, usual class: inhibitors | hit rate 0.31% among 330,000; active = well fitted inhibition curve with a large enough effect; inconclusive = small, poorly fitted or top-dose-only effect; inactive = no such curve, though single readings can be large or run the other way; tested in mouse RAW 264.7 cells; note: potency is the fitted concentration of half-maximal effect; % is set by controls: 0 for no effect and ±100 for the full control effect; nearly all actives have a fitted effect of over 55% in size
# RGS4 inhibitor: Inhibitors of Regulator of G Protein Signaling (RGS) 4: qHTS | Transcreener GDP fluorescence polarization, RGS4-accelerated GTP hydrolysis | Potency, µM (top dose mostly 114 µM), without a hit: at the highest dose activity change, negative = inhibition, hits mostly inhibitors | hit rate 0.039% among 390,000 | AID 504845, 2011; active = well fitted inhibition curve with a large enough effect; inconclusive = small, poorly fitted or top-dose-only effect; inactive = no such curve, though single readings can be large or run the other way; note: potency is the fitted concentration of half-maximal effect; % is set by controls: 0 for no effect and ±100 for the full control effect; nearly all actives have a fitted effect of over 75% in size
# Target sequence (P49798 whole entry, looked up): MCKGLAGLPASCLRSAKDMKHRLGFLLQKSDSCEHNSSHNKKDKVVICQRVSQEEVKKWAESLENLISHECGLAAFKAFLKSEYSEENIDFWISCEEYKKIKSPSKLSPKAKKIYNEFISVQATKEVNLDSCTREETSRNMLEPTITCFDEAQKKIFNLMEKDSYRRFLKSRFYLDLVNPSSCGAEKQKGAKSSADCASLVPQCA
#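 MLSMR compounds (23 nl, pin-transferred) preincubated 10 min at room temperature with a 500nM (2x) first reagent, then RGS4 at 900nM (2x) plus Transcreener GDP mix added; fluorescence polarization (620/688 nm) read before and after 90 min at 30 °C.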
# The depositor's hits bear a star; u = inconclusive; x = no result shown; ! = a repeat was not active; [ ] = dose if it differs, or a comment.
SMILES,DRD3 antagonist,DRD3 agonist,uPA surface inh,RGS4 inhibitor
C1COCCNCCOCCOCCOCCN1,12,-8,-4%,16%
C[N+](C)(C)CCC(=O)N1C/C(=C/c2ccccc2)C(=O)/C(=C\c2ccccc2)C1,12,1,-9%,u
CCc1nnc(NS(=O)(=O)c2ccc(NC(=O)c3ccc(Cl)cc3)cc2)s1,-17,-5,4%,23%[11.4 µM]
O=C(CCCN1C(=O)/C(=C\c2cccs2)SC1=S)Nc1cc([N+](=O)[O-])ccc1O,-90*,-19,-10%,1%
O=C(C1CCCCC1)N(Cc1cccnc1)c1nc2ccc(Cl)cc2s1,x,-13,x,13%
O=C(NN=C(c1ccccc1)c1ccccc1)C(CCl)C1CCCCC1 (configuration not stated),-51*,3,17%,1%
CCCn1c2ccc(F)cc2c2nnc(SCCN(CC)CC)nc21,x,-26,x,-34%
CCN(CC)c1ccc(C2C(C(N)=O)=C(C)Nc3ncnn32)cc1 (configuration not stated),x,6,x,16%
Cc1cc(C(=O)N2CCN(c3cc(Cl)ccc3C)CC2)c2c(C)nn(-c3ccccc3)c2n1,x,-8,x,-9%
Cc1cc(=O)n(CC(=O)N2CCN(c3ccc(F)cc3)CC2)c2c1c(C)nn2C,x,7,x,12%
CC1CC(C)CN(CCOCCSc2ccccc2)C1 (configuration not stated),-73*,-11,0%,-25%
CCNc1nc(-c2sc(NC(=O)C(C)(C)C)nc2C)c(-n2cc(-c3ccccc3)nn2)s1,180,31*,x,x
CC1(Oc2cccc(F)c2)CCN(Cc2ccc3ccccc3c2)C1 (configuration not stated),-117*,-11,x,x
O=C(Nc1ccc2[nH]ccc2c1)c1cccs1,5,0,7.1µM*,-2%
CO/N=C(\C(=O)N[C@@H]1C(=O)N2C(C(=O)O)=C(CSC(=O)c3ccco3)CS[C@H]12)c1csc(N)n1,x,-5,x,x
CN(C)CCn1c(=O)n(Cc2ccco2)c(=O)c2c3c(sc21)CCCCC3,-4,2,x,16%
COc1cc(NC(=O)CN2C(=O)c3ccccc3Sc3ccc(C(=O)N4CCCC4)cc32)cc(OC)c1,x,4,x,-45%
CCCN1C2CCCC1CC(NC(=O)c1ccccc1)C2 (configuration not stated),0,-7,-3%,13%
CCCCC(CC)COC(=O)c1ccccc1O (configuration not stated),x,-2,x,x
O=C(Cc1ccc(Cl)cc1)NNS(=O)(=O)c1ccc([N+](=O)[O-])cc1,-23,-7,-1%,-6%
COCCCN1CCN(C2Cc3ccccc3Sc3ccc(Cl)cc32)CC1 (configuration not stated),-97*,-17,5%,-32%
COc1cc(/C=N/NC(=O)c2cccnc2)cc(Br)c1O,-5,-1,1%,-4%
O=C(/C=C/c1ccccc1)Oc1cccc2cccnc12,u,-9,-4%,-4%
Cc1ccc2ccc(C3C(=O)c4ccccc4C3=O)nc2c1,-64*,-14,-6%,11%
Cc1cccc(N2CCN(C(=O)C3CCN(c4ncnc5c4nc4n5CCCCC4)CC3)CC2C)c1 (configuration not stated),116,35*!,-20%,14%
SMILES,DRD3 antagonist,DRD3 agonist,uPA surface inh,RGS4 inhibitor
COc1ccc(OC)c(-c2nnc3n(Cc4ccc(C)cc4)c(=O)c4ccccc4n23)c1,x,9,x,8%
CCCCCOC(=O)c1ccc(Nc2nc(C(=O)OCC)nc3ccccc23)cc1,x,4,x,-15%
O=[N+]([O-])c1ccc(-[n+]2ccc3ccccc3c2)c([N+](=O)[O-])c1,-106*,-46,u,u
N#Cc1cc([N+](=O)[O-])c(-n2nnc3ccccc32)c([N+](=O)[O-])c1,-58*,-2,0%,-29%
CC(=O)NCCOc1ccc(C(=O)O)cc1,-55*,9,1%,-6%
CCOc1ccc(CN2CCN(Cc3cc4c(cc3Cl)OCO4)CC2CCO)cc1 (configuration not stated),-64*,-40,5%,5%
COc1cc(NC(=O)c2c(C)oc3ncnc(N4CCCCC4)c23)cc(OC)c1,x,5,x,-19%
CCN(Cc1ccccc1)Cc1cc(OC)cc(OC)c1,-56*,-51,x,16%
COc1ccc(S(=O)(=O)NCc2ccc(C(=O)NCCN(C)Cc3ccccc3)cc2)cc1,-62*,-18,x,x
O=C(NCc1ccco1)c1ccc2c(=O)n(CCC3=CCCCC3)c(=O)[nH]c2c1,37,-2,2%,8%
C[C@@](N)(C(=O)O)[C@@H]1C[C@@H]1C(=O)O,x,x,x,24µM*
CN(C(=O)c1ccc2c(c1)N(Cc1ccc(F)cc1)C(=O)c1ccccc1S2(=O)=O)C1CCCCC1,x,-7,x,7%
CC(C)C[C@H](NC(=O)c1nc[nH]c1C(=O)N[C@@H](CC(C)C)C(=O)OC(C)(C)C)C(=O)OC(C)(C)C,-55*,-16,-25%,1%
C[C@H](CO)N1C[C@H](C)[C@@H](CN(C)C(=O)Nc2ccc(C(F)(F)F)cc2)Oc2c(cccc2N(C)C)C1=O,-130*,-75,11%,29%
CCC(=O)OCCNc1cc(Sc2nc3ccccc3s2)c2nonc2c1[N+](=O)[O-],-88*,-54,x,u
C=CCC(Nc1ccccc1)C12C=CC(O1)C(C(=O)OC)=C2C(=O)OC (configuration not stated),-78*,-7,-12%,u
CCn1nc(C)c(Br)c1-c1nc(-c2ccc(C)cc2)no1,39,35*,0%,1%
COc1ccc(OCC(=O)NNC(=O)C2CCN(c3ncnc4sc(C)c(C)c34)CC2)cc1,4,2,20%,4%
OCCC1CN(Cc2ccc3nonc3c2)CCN1Cc1ccsc1 (configuration not stated),-52*,-15,-1%,20%
COc1cccc(CNC(=O)c2sc3nc(C)cc(C)c3c2-n2cccc2)c1OC,x,-6,x,-23%
CCC(=O)N1CCc2cc(S(=O)(=O)NC(C(=O)NCc3ccccc3)C(C)C)ccc21 (configuration not stated),-77*,-4,2%,59%
COC(=O)CCCn1cc(CN2CC(N(C)C)CS2(=O)=O)nn1 (configuration not stated),16,1,x,x
CCOc1ccc(N(CC(=O)Nc2ccc3c(c2)OCO3)S(=O)(=O)c2ccccc2)cc1,x,-13,x,-4%
COC(=O)c1ccc2c(c1)C(=O)/C(=C/c1ccc(C)cc1)O2,37,-3,2%,-12%
COc1ccccc1-c1cc(C(F)(F)F)nc(S(=O)(=O)CCCC(=O)Nc2ccccc2F)n1,x,-24,x,-13%
NCc1ccccc1CC(=O)N[C@@H]1C(=O)N2C(C(=O)O)=C(CSc3nnnn3CC(=O)O)CS[C@H]12,x,7,x,x
CCOc1cc(/C=N/Nc2cc(C)nc(-n3nc(C)cc3C)n2)ccc1O,-175*,-41,u,17%
